# Measured values: PubChem BioAssay (Tox21)
# Results filed as inconclusive are left out. Where a call stands in place of a potency, no number is given. Activity calls are given as the source filed them. The call rests on the fitted dose curve; in most records, active means well fitted cell-killing curve with a large enough effect in the repeat runs; inconclusive means weak or mixed curves, or effect the other way; inactive means flat fitted curve, though single readings scatter.
# Columns and labels:
# [1] = cAMP Responsive Elements (CRE) small molecule antagonists, cell-based qHTS assay: qHTS cell viability counter screen (AID 2060913); conditions: CRE-bla HEK293T viability, CellTiter-Glo luminescence, 5 h; series mostly up to 92.4 µM; further: nearly all actives have a fitted effect of over 40% in size
# In short: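 CRE-bla HEK293T cells were seeded in assay medium with 10% dialyzed FBS, incubated 18 hrs at 37 C, then exposed to compounds plus 0.25 uM final NKH477 for 3 hrs. Viability was read by CellTiter-Glo luminescence after 30 min, in the same wells.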
# [2] = cAMP Responsive Elements (CRE) small molecule agonists, cell-based qHTS assay: qHTS cell viability counter screen (AID 2060914); conditions: CRE-bla HEK293T viability, CellTiter-Glo luminescence, 5 h; series mostly up to 92.4 µM; further: nearly all actives have a fitted effect of over 50% in size
# In short: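 Luminescence read-out (CellTiter-Glo, 30 min RT) of ATP-based viability in CRE-bla HEK 293T cells, run in the same wells as the β-lactamase reporter assay after 3 h compound treatment at 37 °C.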
SMILES,Potency [1],Potency [2]
Cc1cc(O)c(Cl)c(C)c1Cl,inactive,inactive
CCCCCC,inactive,inactive
CN/C(=C\[N+](=O)[O-])NCCSCc1ccc(CN(C)C)o1,inactive,inactive
COc1c2occc2c(OC)c2c(=O)cc(C)oc12,inactive,inactive
